# Assay results published in PubChem BioAssay AID686978 (National Center for Advancing Translational Sciences (NCATS), 2013).
# Values joined by “and” are separate entries in the source; they are usually repeats but may differ in a detail not shown here. Equal values may be shown once. Out of some 420,000 compounds screened, about 64,000 (15%) were called active. Inconclusive results (about 27%) are left out. Only a sample is shown. A number with no mark means an inactive call. Calls follow the shape of the dose curve; as a rule, active = well fitted inhibition curve with a large enough effect; inconclusive = small, poorly fitted or top-dose-only effect; inactive = flat fitted curve, though single readings scatter.
# Test: qHTS for Inhibitors of human tyrosyl-DNA phosphodiesterase 1 (TDP1): qHTS in cells in absence of CPT; also: nearly all actives have a fitted effect of over 55% in size
# Details: DT40 Tdp1-/- hTDP1 cells, no CPT, ATP luminescence, 48 h; activity change, negative = growth inhibition: at 46.2 µM (top of the series)
# Method in brief: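 Growth of hTDP1-complemented DT40 Tdp1-knockout cells is measured by ATP luminescence after at least 48 hr compound exposure at 37 °C, with DMSO substituting for the 20 nM CPT used in the parallel screen.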
# % is scaled to controls: 0 for no effect and ±100 for the full control effect; potency is read from the fitted curve at half-maximal effect.
SMILES,"activity change, negative = growth inhibition",Potency
COc1ccc(Cl)cc1-n1c(=S)sc2c(=O)n(-c3ccc(F)cc3)c(SCC(=O)O)nc21,1.54%,
CCCOc1ccc(-c2cccc(NS(=O)(=O)c3ccccc3)c2)nn1,,23.1 µM (active)
COC(=O)CSc1nnc(-c2cccnc2)o1,-7.69%,
CC1=C(C(=O)OCC(C)C)C(c2ccc(OCc3ccccc3)cc2)N2C(=O)CCSC2=N1 (configuration not stated),,16.4 µM (active)
CCOC(=O)N1CCN(C(=O)c2n[nH]c(=O)c3ccccc23)CC1,-14%,
CCC1CCCCN1C(=S)NC(=O)c1ccco1 (configuration not stated),-15.4%,
COC(=O)[C@@H]1C[C@H](NC(=O)c2ccccc2C(F)(F)F)CN1Cc1cccc(O)c1,-9.99%,
C=CCN(C(=O)Nc1ccc2c(c1)nc(C)n2C)c1ccccc1,-6.75%,
CCOC(=O)N1CCN(C(=O)Cn2cnc3ccccc3c2=O)CC1,-7.54%,
COc1ccc(-c2cc(C)nc3nc(N)nn23)cc1,-2.44%,
O=C(COC(=O)COc1cc(Cl)c(Cl)cc1Cl)NC1CC1,-14.5%,
CC(C)(C)C(=O)c1c(N)[nH]c(C(=O)c2ccccc2)c1-c1ccc(F)cc1,-27%,
O=C(CN1CCCC1)Nc1sc2c(c1C(=O)Nc1ccccc1)CCCC2,-23.3%,
Cc1cccc(NC(=O)c2cccc(C(=O)Nc3cccc(C)c3C)n2)c1C,-7.12%,
COc1ccc2c(c1)Cc1sc(NC(=O)c3ccccc3Br)nc1-2,,18.4 µM (active)
O=C(Nc1cccc(-c2cscn2)c1)C1CCN(Cc2ccsc2)CC1,-8.03%,
Cc1noc(C)c1C(=O)N1CCOCC1,-9.18%,
O=C(N1CCCC1)C12CC3CC(C1)CC(C(=O)N1CCCC1)(C3)C2,-19%,
O=C(Cc1ccc(Br)cc1)NCCN1CCOCC1,-2.63%,
Cc1cccc(C2c3c(n(C)c(=O)n(C)c3=O)N=C3c4ccccc4C(=O)C32)c1 (configuration not stated),-57.1%,
O=C(O)CSCC(=O)Nc1ccc(C(F)(F)F)cc1,13.2%,
Cc1ccn2cc(C(=O)NC3CCN(Cc4ccccc4)CC3)nc2c1,-12.8%,
Cc1nnc(NC(=O)CSc2nc(C3CCCCC3)nc3ccccc23)s1,-29.8%,
OC(c1cc(Cl)cc(Cl)c1)c1ncc(-c2ccccc2C(F)(F)F)[nH]1 (configuration not stated),-29.3%,
COc1ccc(N2C(=O)CCC(C(=O)N(C)C3CCCCC3)C2c2ccc(OC)c(OC)c2)cc1 (configuration not stated),-18%,
O=C(Nc1cccc(NC(=O)c2ccc(Br)cc2)c1)c1ccccc1,-5.64%,

SMILES,"activity change, negative = growth inhibition",Potency
COc1ccc(NC(=O)c2cnc(Nc3ccc(C)c(Cl)c3)c3ccccc23)cc1OC,10.1%,
COc1cccc(NC(=O)Cn2c3ccccc3c3nc4n(c(=O)c32)CCS4)c1,-18%,
Cc1ccc(C)c(NC(=S)NCC(c2cccnc2)N2CCOCC2)c1 (configuration not stated),-12.6%,
CCNC(=O)CC1C(=O)N(c2ccc(F)cc2)C(=O)N1Cc1cccs1 (configuration not stated),6.76%,
COc1ccc(CN(C)C(=O)Cc2ccsc2)c(OC)c1OC,-6.23%,
COc1cccc(C(=O)Nc2cc3c(cc2Br)OCCCO3)c1,-42%,
Cc1cc2nc3n(c2cc1C)CC1CC(C(=O)NCCC(C)C)N(C)C31 (configuration not stated),-8.55%,
CC1CCCC(N2CCN(C(=O)c3ccc(F)cc3)CC2)C1 (configuration not stated),0.357%,
Cc1ccc(C(=O)NNC(=O)OC(C)(C)C)c(Cl)c1,-5.16%,
COc1ccccc1N=C(C)C1=C(O)COC1=O,11.5%,
CC(C)CC[n+]1ccn(C2=C([O-])c3ccccc3C(=O)/C2=N\S(=O)(=O)c2ccccc2)c1,,10.3 µM (active)
CS(=O)(=O)N(C(=O)NC(=O)NC1CCS(=O)(=O)C1)C1CCCCC1 (configuration not stated),-1.68%,
CC(=O)C(CC(=O)N1CCCC1)C(=O)Nc1ccc(Cl)cc1 (configuration not stated),-8.38%,
CCOc1ccc(S(=O)(=O)Nc2ccc(S(=O)(=O)Nc3cc(OC)ccc3OC)cc2)cc1,-2.25%,
CCC(NC(=O)C1CCCC1)c1ccc(C)cc1 (configuration not stated),-3.25%,
CCN(CC(=O)NCCc1ccccc1)S(=O)(=O)c1ccccc1,-17.2%,
CC(C)=CC1C(C(=O)O)C1(C)C (configuration not stated),-20.2%,
O=C(NCCCn1ccnc1)Nc1ccc(Cl)cc1Cl,-10.9%,
Cc1ccc(NC(=O)C2CCCN2S(=O)(=O)c2cccc3cccnc23)c(C)c1 (configuration not stated),,18.4 µM (active) and 16.4 µM (active)
CCn1c(CC(=O)Nc2ccccc2C)nnc1SCC(=O)NC1=NCCS1,-27%,
COc1ccc(CC(=O)Nc2c(C(N)=O)oc3ccccc23)cc1,2.8%,
Cc1nonc1OCCn1nnnc1N,-1.77%,
COc1cc(OC)cc(C(=O)Nc2ccc3nc(Nc4cccc(C(F)(F)F)c4)cc(C)c3c2)c1,,5.8 µM (active)
Cc1cccc(OCC(=O)NCCNC(=O)c2cccnc2)c1,8.85%,
CCc1cccc(NC(=O)c2cc(-c3ccccc3)n[nH]2)c1,-13.6%,
O=C(Nc1cccc(-c2nc3ccccc3o2)c1)c1cccc(Br)c1,,20.6 µM (active)

SMILES,"activity change, negative = growth inhibition",Potency
CCOC(=O)c1c(NC(C)=O)c2c3c(sc2n1Cc1c(C)cc(C)cc1C)CCCC3,,13 µM (active)
CCOC(=O)C(Cc1ccccc1)NC(=O)CCc1c(C)nc2c(c(C)nn2-c2ccc(C)c(C)c2)c1C (configuration not stated),-25.1%,
CCc1ccccc1NC(=O)/C(=C/c1ccccc1)c1ccccc1,,23.1 µM (active)
Cc1ccc(CN2COc3cc(C)c4c(oc(=O)c5ccccc54)c3C2)cc1,-25.3%,
O=C(O)c1cc(S(=O)(=O)N2CCCCCC2)c(Cl)cc1Cl,-12.2%,
Cc1cccc(NC(=O)C2CCN(C(=O)NC3CCCCC3)CC2)c1,-3.04%,
C/C(=N\NC(=O)c1cccc([N+](=O)[O-])c1)c1cccnc1,9.04%,
COc1ccc(NC(=O)N(C)C[C@H]2Oc3ccc(NC(=O)C4CC4)cc3C(=O)N([C@H](C)CO)C[C@@H]2C)cc1,6.81%,
CN1CCN(c2ncc3c(n2)CC(c2ccccc2F)CC3=O)CC1 (configuration not stated),,18.4 µM (active)
CO[C@@H]1CN(C)C(=O)c2cc(NC(=O)C3CC3)ccc2OC[C@H](C)N(C(=O)CN2CCOCC2)C[C@@H]1C,-1.78%,
Cc1ccc(NC(=O)Cn2nc(C)c3ccccc3c2=O)c(C)c1,-20.9%,
ClC/C=C/C[n+]1ccccc1Cl,-12.5%,
C(=Nc1ccc(/C=C/c2ccnc3ccccc23)cc1)Nc1ccc(/C=C/c2ccnc3ccccc23)cc1,,8.91 µM (active)
Cc1ccc(CSc2oc(-c3cccs3)nc2S(=O)(=O)c2ccc(C)cc2)cc1,,5.17 µM (active)
CCOc1ccccc1N(CC(=O)NC1CCCCC1)C(=O)CCCC(=O)Nc1ccccn1,-20.7%,
Cc1cc(-c2ccc(S(=O)(=O)N3CCc4ccccc4C3)s2)on1,-11.1%,
CCOC(=O)CNC(=O)CSc1nc2cccnc2n1CC,-5.19%,
CC(NC(=O)c1cc(Sc2ccc(F)cc2F)nc2ccccc12)c1ccccc1 (configuration not stated),,23.1 µM (active)
CC1(C(=O)NCc2cccc3ccccc23)CCN1Cc1ccc(-c2ccccc2)o1 (configuration not stated),,13 µM (active)
COc1ccc(OC)c(S(=O)(=O)N2CCCC(C(=O)NCCc3ccccc3)C2)c1 (configuration not stated),-23.5%,
CCc1nnc(NC(=O)c2sc3nc(C)cc(COC)c3c2N)s1,-9.29%,
CCCCN(CC)C(=O)c1ccc2c(c1)OCO2,-22.7%,
O=C(O)c1ccccc1N=N/C(=N/Nc1cc(S(=O)(=O)O)ccc1O)c1ccccc1,-21.2%,
Cc1ccc2oc(=O)c3cnn(CC(=O)N4CCCCCC4)c3c2c1,-15.1%,
CCc1ccc(NC(=O)CN2CCC(C(=O)c3ccc(OC)cc3)CC2)cc1,,23.1 µM (active)
O=c1c(-c2ccccc2Cl)c[nH]n1-c1ccccc1,-25.4%,

SMILES,"activity change, negative = growth inhibition",Potency
Cc1cc(C)c(S(=O)(=O)Nc2c(C)n(C)n(-c3ccccc3)c2=O)cc1[N+](=O)[O-],-2.01%,
CCN1CCN(C(=O)CN(C)S(=O)(=O)c2ccc3ccccc3c2)CC1,,inactive
O=C(c1cc(C(=O)N2CCN(c3ccc(F)cc3)CC2)cc([N+](=O)[O-])c1)N1CCN(c2ccc(F)cc2)CC1,,4.61 µM (active)
CC(C)Cc1nnc(NC(=O)CCNC(=O)c2ccccc2Cl)s1,0.833%,
CCOC(=O)[C@]12CCCC=C1N(Cc1ccc(Cl)cc1Cl)C(=O)[C@H](CC(=O)N1CCCCC1)C2,,23.1 µM (active)
O=C(OCCO)c1cc(Cl)c(C(=O)OCCO)cc1Cl,-2.72%,
CCCCN1C(=O)CCC(C(=O)O)C1c1ccc(OC)cc1 (configuration not stated),-28.3%,
CCOC(=O)C1=CCC2C(=O)N(Cc3ccccc3)C(=O)C12 (configuration not stated),-11.7%,
CC(=O)c1ccc(-c2cnc3c(NC=O)cc(-c4cccc(NS(C)(=O)=O)c4)cn23)cc1,,20.6 µM (active)
CCC1=NN(C(=O)Cc2ccc([N+](=O)[O-])cc2)C(O)(c2ccc(Br)cc2)C1 (configuration not stated),-5.88%,
CS(=O)(=O)N(Cc1ccccc1Cl)c1ccc(C(=O)NCc2cccnc2)cc1,,14.6 µM (active)
O=C1NC(c2cccc(Cl)c2)Nc2ccccc21 (configuration not stated),,16.4 µM (active)
COc1ccc(S(=O)(=O)N2CCCCC2)cc1Br,-14.8%,
Cc1noc(C)c1S(=O)(=O)N(C)C[C@H]1OCCCC[C@@H](C)Oc2ccc(NC(=O)CCCN(C)C)cc2C(=O)N([C@H](C)CO)C[C@@H]1C,-16.3%,
CN1CCC2(CC1)CCN(S(=O)(=O)c1ccccc1)CC2,1.52%,
CNc1ccc(-c2nc(-c3ccco3)no2)cc1[N+](=O)[O-],-19.6%,
Cc1cc(OC(C)C(=O)Nc2ccc(S(=O)(=O)Nc3onc(C)c3C)cc2)cc(C)c1Cl (configuration not stated),5.09%,
CCC(C)NC(=O)/C=C/c1ccc(S(=O)(=O)NCc2ccco2)cc1 (configuration not stated),-2.93%,
COc1ccc(CCNC(=O)CCCCn2c(=O)[nH]c3ccccc3c2=O)cc1OC,-11%,
CN(O)C(=S)c1ccccc1,,0.164 µM (active)
CC(=O)c1cccc(NC(=O)N2CCCC2C(=O)NCCc2ccccc2)c1 (configuration not stated),0.243%,
Cc1ccc(N(CC(=O)NCC2CCCO2)C(=O)CNS(=O)(=O)c2ccc(Cl)cc2)cc1 (configuration not stated),-25.4%,
O=C1C2C3C=CC(C3)C2C(=O)N1c1ccc(-c2nc3ccccc3c(=O)o2)cc1 (configuration not stated),15.5%,
O=C(N/N=C/c1ccccn1)C12CC3CC(CC(C3)C1)C2,-2.56%,
